Assay [1] has as its target Arylsulfatase A (Homo sapiens) (UniProt P15289). Description: qHTS screen for enhancers of Arylsulfatase A (ASA1): LOPAC Validation Assay (AID 720538). Also: 0% is about no effect. Put shortly: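 Read-out: fluorescence at Ex=525/Em=598 nm after 1N NaOH final stop. Patient fibroblasts carrying ASA-I179S had 48h compound exposure, then 14h room-temperature pNCS hydrolysis (0.5mM final) in lysis buffer. Signal increase = enhanced activity.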
For orientation: In qHTS, concentration-response curves come from the screen itself.

Assay [2] is described as follows: qHTS for compounds that reverse cellular toxicity of Amyloid beta (A-beta) peptide in yeast: LOPAC Validation Assay (AID 720559).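 Also: plate controls were DMSO for no effect and equimolar ferric chloride plus clioquinol rescue for full effect.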 Put shortly: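 OD600 growth readout after 48 hr at 30 C; A-beta-toxic yeast plus pinned compounds in medium. Normalization: DMSO = negative, equimolar FeCl3 + clioquinol = positive.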
Assay [3] in a line: qHTS for Activators of Parkin Expression: LOPAC Validation Assay (FLuc Reporter) (AID 720573). In short, it runs like this: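 FLuc luminescence read-out from a neuronal line expressing a Parkin-promoter-driven coincidence reporter. Cells treated 24 h at 37 C, 5% CO2 with compounds at 7 concentrations; signal increase normalized to DMSO and positive control.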
Assay [4] is described as follows: qHTS assay for small molecule agonists of the antioxidant response element (ARE) signaling pathway measured by Nrf2-dependant transcriptional activity (AID 720636; active = well fitted curve in the direction sought with a large enough effect in the repeat runs; an effect the other way counts as inactive or inconclusive;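 also: HepG2 cells with an ARE-driven luciferase reporter; % of control where 0% means no effect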). Put shortly:
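HepG2 ARE-luc reporter line, 1% dialyzed FBS; 6 hr attachment at 37 C, compound pinned in, 16 hr at 37 C/5% CO2; ONE-Glo, 30 min RT, luminescence read.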

A short description of assay [5]: qHTS assay for small molecule antagonists of the retinoid-related orphan receptor gamma (ROR-gamma) signaling pathway - cell viability counter screen (AID 720652; active = well fitted curve in the direction sought with a large enough effect in the repeat runs; an effect the other way counts as inactive or inconclusive;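 also: compound exposure lasted 16 hr before ATP read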; also: potency is read from the fitted curve at half-maximal effect). In short, it runs like this:
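Steps: seed CHO cells bearing TET-inducible ROR and ROR response element-luciferase; rest 5 hr at 37 C; add compound, then doxycycline; incubate 16 hr; add CellTiter-Glo and read luminescence as ATP-based viability.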

The nature of assay [6]: qHTS assay for small molecule agonists of the antioxidant response element (ARE) signaling pathway measured by Nrf2-dependant transcriptional activity - cell viability counter screen (AID 720653; active = well fitted curve in the direction sought with a large enough effect in the repeat runs; an effect the other way counts as inactive or inconclusive; also: potency is read from the fitted curve at half-maximal effect; as to max response: % is scaled to controls: 0 for no effect and ±100 for the full control effect). The settings on record: ARE-bla HepG2 viability, CellTiter-Glo ATP luminescence, 16 h; max response: stronger effect = lower value. Put shortly: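 Cytotoxicity counter screen: intracellular ATP quantified by CellTiter-Glo luminescence in the same ARE-bla HepG2 plates, after 16 h compound exposure and a 2 h beta-lactamase substrate step.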

The target of assay [7] is T1, Hexokinase-4 (Homo sapiens) + Glucokinase regulatory protein (Homo sapiens) (UniProt P35557+Q14397). Description: qHTS assay for inhibitors of recombinant human GCK-GKRP interaction: Diaphorase-coupled assay (AID 743205). Put shortly: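 Resorufin fluorescence (525/590 nm), read each minute over 30 min, reports GCK activity coupled via G6PDH and diaphorase. Reaction: 10 nM GST-GCK, 10 nM FLAG-GKRP, 5 mM glucose, 0.4 mM ATP, 0.15 mM NADP+, 0.1 mM resazurin.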

Assay [8] has as its target T1, Hexokinase-4 (Homo sapiens) + Glucokinase regulatory protein (Homo sapiens). In words: qHTS assay for inhibitors of recombinant human GCK-GKRP interaction: ADP-Glo assay (AID 743206).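 Also: plate controls were DMSO plus enzyme for no effect and no enzyme for full effect.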 In short, it runs like this:
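Pin-transferred compounds meet a 15 nM GST-GCK/15 nM FLAG-GKRP/2 uM S6P mix (dispense concentrations). ATP is then added to 0.4 mM final with 5 mM glucose, and the reaction runs 60 min at room temperature. ADP is quantified luminescently.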

The target is the same in assay [9]. In words: qHTS assay for inhibitors of recombinant human GCK-GKRP interaction: HTRF assay (AID 743207).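 Also: 0% = DMSO with GCK present and -100% = DMSO wells lacking GCK.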 Put shortly:
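HTRF read-out (ex 320 nm; 615/665 nm emission) after 60 min RT equilibration of 5 nM GST-GCK, 5 nM FLAG-GKRP, 2 uM S6P, compound and anti-FLAG/anti-GST detection antibodies; signal normalized between DMSO wells with and without GCK.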

Assay [10] in a line: qHTS Assay for Identifying Gametocytocidal Compounds (AID 743244).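 Also: % is scaled to controls: 0 for no effect and ±100 for the full control effect; actives lower the fluorescent signal which means gametocytes are killed.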 The settings on record: P. falciparum 3D7 stage III-V gametocytes, alamarBlue, 72 h; max response: stronger effect = lower value. Put shortly: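 Late gametocytes (III–V), P. falciparum 3D7; 72 h drug, then 24 h alamarBlue; resazurin reduction read by fluorescence.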
Assay [11] can be described thus: qHTS assay for cell viability of HEK293 cells (AID 743288). Also: % is scaled to controls: 0 for no effect and ±100 for the full control effect; nearly all actives have a fitted effect of over 50% in size. The settings on record: ATP luminescence (CellTiter-Glo), 18 h; max response: stronger effect = lower value. In short, it runs like this: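 ATP luminescence (CellTiter-Glo) reports metabolically competent cell number after parental HEK293 cells, 2,000/well, were treated with DMSO-dissolved compounds for 18 h at 37 C; reagent incubation 30 min, room temperature.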

Assay [12] can be described thus: qHTS assay for cell viability of the p53RE-bla HCT-116 cell line (AID 743292). Also: nearly all actives have a fitted effect of over 55% in size. Also: potency is read from the fitted curve at half-maximal effect. Put shortly: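 Luminescent ATP quantitation (CellTiter-Glo) served as the viability read-out; reagent was added after 16 h compound exposure at 37 C and read after 30 min at room temperature. Cells: p53RE-bla HCT-116, 4,000 per well.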
Assay [13] can be described thus: qHTS profiling of the MIPE4 collection as inhibitors of Plasmodium falciparum (3D7) proliferation (AID 743344; call rule not given here;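 also: scaled between DMSO vehicle wells and 0.29 µM artemisinin as full inhibition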). The settings on record: P. falciparum 3D7 in erythrocytes, SYBR Green DNA fluorescence, 72 h; at 28.5 µM (top of the series) unless noted. In short, it runs like this:
(§1)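 Parasite DNA was quantified by SYBR Green I fluorescence (ex 485, em 535 nm) after overnight lysis in saponin/Triton buffer at room temperature. Cultures at 0.3% parasitemia and 2.5% hematocrit were first exposed to compound for 72 h at 37 C; signals were normalised to artemisinin (0.29 uM) and vehicle wells.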

A short description of assay [14]: qHTS profiling of the MIPE4 collection as inhibitors of Plasmodium falciparum (DD2) proliferation (AID 743345; call rule not given here). The settings on record: P. falciparum Dd2 in erythrocytes, SYBR Green DNA, 72 h; at 28.5 µM (top of the series) unless noted. Put shortly: as §1
Assay [15] can be described thus: qHTS profiling of the MIPE4 collection as inhibitors of Plasmodium falciparum (DD2) proliferation (Rep 2) (AID 743346; call rule not given here). The settings on record: P. falciparum Dd2 in erythrocytes, SYBR Green DNA, 72 h; at 28.5 µM (top of the series) unless noted. In short, it runs like this: as §1
Assay [16] can be described thus: qHTS for Activators of Parkin Expression: LOPAC Validation Assay (NLuc Reporter) (AID 720572). Put shortly: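 Compound effects on Parkin promoter activity were measured as NanoLuc luminescence after 24 h at 37 C. The neuronal reporter line also carried FLuc, which was read first. LOPAC compounds were tested at 7 concentrations, with normalization to DMSO (0%) and positive control (100%).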

Values joined by “and” are separate entries in the source; they are usually repeats but may differ in a detail not shown here. Identical values can stand only once. Records with an inconclusive call do not appear. Active and inactive are the calls of the source. Unless noted, calls follow the shape of the dose curve; as a rule, active = well fitted curve in the direction sought with a large enough effect; inconclusive = small, poorly fitted or top-dose-only effect, or another doubt; inactive = no such curve, though single readings can be large; an effect the other way counts as inactive or inconclusive.

T1 sequence (P35557 whole entry, looked up): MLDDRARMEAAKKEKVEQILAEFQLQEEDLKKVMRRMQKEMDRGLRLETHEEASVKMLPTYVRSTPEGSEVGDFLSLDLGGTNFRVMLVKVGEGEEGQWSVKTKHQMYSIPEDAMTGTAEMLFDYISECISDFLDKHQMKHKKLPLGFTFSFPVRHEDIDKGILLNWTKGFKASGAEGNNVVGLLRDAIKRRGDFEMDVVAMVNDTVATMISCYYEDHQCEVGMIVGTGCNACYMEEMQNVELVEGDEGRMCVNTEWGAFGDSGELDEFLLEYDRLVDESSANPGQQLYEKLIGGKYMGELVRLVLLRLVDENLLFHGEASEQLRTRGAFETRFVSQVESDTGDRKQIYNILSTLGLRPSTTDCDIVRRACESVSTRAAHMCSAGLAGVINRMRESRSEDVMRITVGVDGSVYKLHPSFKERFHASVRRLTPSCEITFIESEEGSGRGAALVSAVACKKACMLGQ
T1 sequence (Q14397 whole entry, looked up): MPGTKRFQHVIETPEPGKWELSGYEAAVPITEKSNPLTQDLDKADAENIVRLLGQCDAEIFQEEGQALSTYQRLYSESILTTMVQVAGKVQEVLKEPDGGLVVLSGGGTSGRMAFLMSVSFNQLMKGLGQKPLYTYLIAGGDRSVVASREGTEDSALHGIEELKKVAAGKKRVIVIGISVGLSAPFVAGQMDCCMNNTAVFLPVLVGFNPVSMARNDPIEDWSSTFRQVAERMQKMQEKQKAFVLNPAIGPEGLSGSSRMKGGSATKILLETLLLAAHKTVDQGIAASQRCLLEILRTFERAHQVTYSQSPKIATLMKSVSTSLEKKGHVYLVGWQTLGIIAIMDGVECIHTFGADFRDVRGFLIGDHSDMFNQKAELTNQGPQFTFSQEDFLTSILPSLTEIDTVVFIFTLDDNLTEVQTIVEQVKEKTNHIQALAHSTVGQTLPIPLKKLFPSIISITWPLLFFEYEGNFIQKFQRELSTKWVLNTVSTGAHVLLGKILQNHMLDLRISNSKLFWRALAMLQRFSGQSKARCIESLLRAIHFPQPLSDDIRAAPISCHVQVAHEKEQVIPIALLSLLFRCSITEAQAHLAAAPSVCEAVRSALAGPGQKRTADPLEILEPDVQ
Sequence of Arylsulfatase A (Homo sapiens) (P15289 whole entry, looked up): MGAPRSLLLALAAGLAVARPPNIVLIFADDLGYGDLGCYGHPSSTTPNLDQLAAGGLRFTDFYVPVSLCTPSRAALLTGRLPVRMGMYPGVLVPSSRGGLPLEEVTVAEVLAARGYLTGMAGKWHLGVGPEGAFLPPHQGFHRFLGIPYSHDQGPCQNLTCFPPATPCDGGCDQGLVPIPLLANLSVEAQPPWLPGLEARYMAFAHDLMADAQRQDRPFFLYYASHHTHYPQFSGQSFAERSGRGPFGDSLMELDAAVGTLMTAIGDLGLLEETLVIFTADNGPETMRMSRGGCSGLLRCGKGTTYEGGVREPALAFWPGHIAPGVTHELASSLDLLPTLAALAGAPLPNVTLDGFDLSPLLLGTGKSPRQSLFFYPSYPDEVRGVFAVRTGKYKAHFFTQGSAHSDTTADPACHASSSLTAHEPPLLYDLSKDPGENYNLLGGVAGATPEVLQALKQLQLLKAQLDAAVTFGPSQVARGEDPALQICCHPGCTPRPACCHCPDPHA

On to `COc1ccc2c(c1)c(CC(=O)O)c(C)n2C(=O)c1ccc(Cl)cc1`, for which the Potency result in assay [1], in assay [3], in [5], in assay [7], in [8] and in assay [9] was “inactive” in each case. In addition, the Potency entry in assay [12] is “inactive”. For the same compound, the call in assay [2] and in assay [4] was inactive. In addition, the max response in assay [6] was 1.73% (inactive) and -1.81% (inactive); in assay [10] it was 2.39% (inactive) and 17.2% (inactive); in assay [11], 11.9% (inactive) and -6.39% (inactive). This compound also showed a parasite growth, % of DMSO control in assay [13] of 55.7%. For the same compound, the parasite growth remaining, % of DMSO control (lower = more inhibition) in [14] is 103%. Moreover, in assay [15], the parasite growth, % of control (lower = inhibition) came to 127%.
As for `CN1CCC(=C2c3ccccc3C=Cc3ccccc32)CC1`, the outcome in assay [2] and in assay [16] was inactive. Also, the Potency result in assay [3], in [7], in assay [8] and in assay [9] was “inactive” each time. Further, the parasite growth, % of DMSO control in assay [13] was 15%. The parasite growth remaining, % of DMSO control (lower = more inhibition) in assay [14] came out at 36%. The parasite growth, % of control (lower = inhibition) in assay [15] is 35.3%.
With `CCOC(=O)Nc1ccc(NCc2ccc(F)cc2)nc1N`, the compound was called inactive in assay [2] and in assay [16]. In addition, the Potency result in assay [3], in assay [8] and in [9] was “inactive” in each case.
As for `O=C1Cc2cc(CCN3CCN(c4nsc5ccccc45)CC3)c(Cl)cc2N1`, the result in [2] and in assay [16] was inactive. Moreover, the Potency result in assay [3], in assay [7], in [8] and in assay [9] was “inactive” throughout. The max response in assay [10] is -0.117% (inactive) and 9.6% (inactive). In [13], this compound came in with a parasite growth, % of DMSO control of 14.8%. Further, the parasite growth remaining, % of DMSO control (lower = more inhibition) in [14] came out at 21.2%. Also, in [15], the parasite growth, % of control (lower = inhibition) was determined as 20.5%.
As for `OCCN(CCO)c1nc(N2CCCCC2)c2nc(N(CCO)CCO)nc(N3CCCCC3)c2n1`, the Potency entry in assay [1] was “inactive”. For the same compound, the compound was classed as inactive in assay [2]. Moreover, the max response in [10] is 7.4% (inactive). For the same compound, the parasite growth, % of control (lower = inhibition) in [15] was found to be 36.9%.
In the case of `CN(Cc1cnc2nc(N)nc(N)c2n1)c1ccc(C(=O)N[C@@H](CCC(=O)O)C(=O)O)cc1`, the result in [2], in assay [16] and in assay [4] was inactive. Moreover, the Potency result in assay [3], in assay [7], in assay [8] and in assay [9] was “inactive” throughout. Also, the Potency was 44.7 nM (active) in assay [6] and 282 nM (active) in [12]. Also, the max response in assay [10] was -2.41% (inactive) and 9.8% (inactive). The compound also registered a parasite growth, % of DMSO control in assay [13] of 8.82%. Further, in assay [14], the parasite growth remaining, % of DMSO control (lower = more inhibition) was 7.1%. For the same compound, the parasite growth, % of control (lower = inhibition) in [15] amounted to 8.39%.
As to `O=C1N(c2ccccc2)c2ccccc2C1(Cc1ccncc1)Cc1ccncc1`, the compound was called inactive in assay [2] and in assay [16]. Further, the Potency entry in assay [3], in assay [7], in [8] and in assay [9] was “inactive” throughout. For the same compound, the max response in [10] was -4.76% (inactive) and 23.2% (inactive). Also, the parasite growth, % of DMSO control in assay [13] was 105%. Moreover, the parasite growth remaining, % of DMSO control (lower = more inhibition) in assay [14] came out at 86.2%. The parasite growth, % of control (lower = inhibition) in assay [15] is 120%.
For the compound `CC1COc2c(N3CCN(C)CC3)c(F)cc3c(=O)c(C(=O)O)cn1c23` (stereo not drawn), the call in assay [2] and in [16] was inactive. For the same compound, the Potency result in assay [3], in assay [7], in assay [8] and in assay [9] was “inactive” in each case. Further, the max response in assay [10] was 18.2% (inactive) and 27.4% (inactive). This compound showed a parasite growth, % of DMSO control in assay [13] of 59.3%. In addition, the parasite growth remaining, % of DMSO control (lower = more inhibition) in assay [14] was 84.7%. Moreover, in assay [15], the parasite growth, % of control (lower = inhibition) was found to be 76.4%.
Turning to `Clc1ccc(C(c2ccccc2Cl)C(Cl)Cl)cc1` (stereo not drawn), the compound was classed as inactive in assay [2], in [16] and in assay [4]. Also, the Potency in assay [5] is 59600 nM (active). Moreover, the max response in [6] was -18.3% (inactive) and -6.45% (inactive); in assay [10] it was -1.64% (inactive) and 6.44% (inactive). Also, the Potency entry in [7], in [8] and in assay [9] was “inactive” throughout. The parasite growth, % of DMSO control in assay [13] is 24.3%. Moreover, the parasite growth remaining, % of DMSO control (lower = more inhibition) in [14] turned out to be 51.1%. For the same compound, the parasite growth, % of control (lower = inhibition) in [15] came to 54.8%.
